Among all 290,000 compounds or so, about 890 (0.31%) were called active. No stated cut-off is given here; in the data, active means inhibition mostly above about 52% (no sharp cut-off); inactive means mostly below about 76%. The list comes from a sample in which actives are over-represented; it also holds similar structures and randomly drawn compounds.
Assay: inhibitors of HIV fusion peptide binding, primary screen, biochemical, uHTS, fluorescence dequenching (AID 1986)
Conditions: cell-free peptide binding, 30 min, stronger effect = higher value
[1] = measured here: repeat confirmation average inhibition, at 18.6 µM

Row | SMILES | inhibition (at 20 µM) | inhibition [1]
1 | Cc1cccc(C)c1NC(=O)C(Cl)=C(Cl)Cl | 0.7% (inactive) | 
2 | Cc1ccc(/C=C2\SC(N3CCCC3)=NC2=O)cc1 | -0.9% (inactive) | 
3 | O=C(CN1C(=O)NC2(CCCC2)C1=O)Nc1cccc(Cl)c1Cl | 0.8% (inactive) | 
4 | COC(=O)c1ccc(=O)c2nc3/c(=C/O)c(O)cc(=O)c3[nH]c12 | 56.3% (active) | 
5 | O=C1c2ccccc2-c2onc3c(N4CCN(CCO)CC4)cc(N4CCN(C(=O)c5ccco5)CC4)c1c23 | 5.9% (inactive) | 
6 | COc1cc(/C=C(\C#N)c2nc(-c3cc4ccccc4oc3=O)cs2)ccc1O | 31.9% (inactive) | 
7 | N=C1/C(=C\c2coc3ccc(O)cc3c2=O)C(=O)N=C2SC=CN12 | 150% (inactive) | 
8 | O=C(Nc1nc(-c2ccccc2)cs1)c1ccccc1F | 0% (inactive) | 
9 | Cc1ccc(S(=O)(=O)N/N=C\c2cc([N+](=O)[O-])ccc2Cl)cc1 | 2.5% (inactive) | 
10 | O=C(O)c1ccc(-n2ncc3c2/C(=C/c2cccc([N+](=O)[O-])c2)CC3)cc1 | 66.7% (active) | 
11 | Cc1ccc(C(=O)/C=C/c2c[nH]c3ccccc23)cc1 | 2.2% (inactive) | 
12 | COc1ccc(C(=O)C23CC4CC(C2)CC(C(=O)c2ccc(OC)cc2)(C4)C3)cc1 | -1.1% (inactive) | 
13 | COc1ccc(C(=O)/C(C#N)=N/Nc2cccc([N+](=O)[O-])c2)cc1 | 20.6% (inactive) | 
14 | COc1ccccc1-c1ccc(/C=C2/C=C(C)OC2=O)o1 | 48.6% (inactive) | 
15 | COC(=O)c1ccc(COc2ccccc2/C=N/Nc2cccc(C(=O)O)c2)cc1 | 37% (inactive) | 
16 | Cc1csc(N/N=C/c2ccc(O)c([N+](=O)[O-])c2)n1 | 0% (inactive) | 
17 | Cc1ccc2c(CN3C(=O)NC(C)(c4ccc5c(c4)OCO5)C3=O)cc(=O)oc2c1 (configuration not stated) | 3.8% (inactive) | 
18 | Cc1ccc(/C=C2/NC(=O)N(Cc3ccccc3)C2=O)s1 | 36.8% (inactive) | 
19 | CCOc1cc(/C=N\Nc2ccc([N+](=O)[O-])cc2)ccc1OCC(=O)Nc1ccc(C)c(C)c1 | 88.4% (active) | 94.3%
20 | O=C(O)c1ccc(COc2ccccc2/C=C2\NC(=O)N(Cc3ccc(F)cc3)C2=O)cc1 | 37.2% (inactive) | 
21 | Cc1ccc(NC(=O)c2ccccc2NS(=O)(=O)c2ccc(Cl)s2)cc1 | 56.3% (inactive) | 29%
22 | COc1cc2nc(CN3CCN(C(c4ccccc4)c4ccccc4)CC3)[nH]c(=O)c2cc1OC | 2.2% (inactive) | 
23 | CCCCCCc1cc2cc(-c3nnc(-c4ccccc4O)o3)c(=O)oc2cc1O | 65.1% (inactive) | 47.7%
24 | COc1ccccc1C(CNc1nc(C(F)(F)F)nc2ccccc12)N(C)C (configuration not stated) | 1.8% (inactive) | 

Reference: PubChem BioAssay AID1986 (Sanford-Burnham Center for Chemical Genomics, 2009)
